Source: ChEMBL document CHEMBL4513141, “CO-ADD screening of NIH (USA) - Clinical Collection” (2021)
Where “and” joins values, the source holds several entries; their conditions need not be identical. Identical values can stand only once. Measured potencies and affinities stand elsewhere.

Key:
Klebsiella pneumoniae = settings: Concentration 20 uM, ASSAY_TEST Inhibition of Bacterial Growth, detection method Absorption (OD600), MEDIA CAMHB, plate type 384well, NBS, CORNING #3640, time 18 hr
Candida albicans = settings: 20 µM
Cryptococcus neoformans = settings: Concentration 20 uM, ASSAY_TEST Inhibition of Fungal Growth, detection method Resazurin, Absorption (OD600-OD570), plate type 384well, NBS, CORNING #3640

Row | SMILES | Inhibition (Klebsiella pneumoniae) [%] | Inhibition (Candida albicans) | Inhibition (Cryptococcus neoformans) [%] | Inhibition (Klebsiella pneumoniae; 20 µM) | Inhibition (Cryptococcus neoformans; 20 µM)
1 | CN(C)CCCN1c2ccccc2Sc2ccc(Cl)cc21.Cl [CHLORPROMAZINE HYDROCHLORIDE] | 12.47 | 0.59% | 2.71 |  | 
2 | O=C(O[C@H]1[C@H](Oc2ccccc2COC(=O)C2(O)C=CCCC2=O)O[C@H](CO)[C@@H](O)[C@@H]1O)c1ccccc1 (some centres undefined) [TREMULACIN] | 9.15 | 3.13% | -9.11 |  | 
3 | CC12CC3CC(C)(C1)CC(N)(C3)C2.Cl [MEMANTINE HYDROCHLORIDE] | 12.73 | 4.09% | -0.08 |  | 
4 | CCC(CO)NCCNC(CC)CO (centres undefined) | 10.98 | 2.36% | -1.69 |  | 
5 | COc1ccc(CN2CCN(C(c3ccc(F)cc3)c3ccc(F)cc3)CC2)c(OC)c1OC.Cl.Cl | -0.73 | 2.16% | -36.76 |  | 
6 | O=C1c2c(O)cc(O)cc2O[C@H](c2ccc(O)c(O)c2)[C@@H]1O | 9.75 | 3.45% | -8.67 |  | 
7 | CC(C)[N+](C)(CCOC(=O)C1c2ccccc2Oc2ccccc21)C(C)C.[Br-] [PROPANTHELINE BROMIDE] | 18.08 | 2.52% | -1.43 |  | 
8 | CC1Cc2ccccc2N1NC(=O)c1ccc(Cl)c(S(N)(=O)=O)c1 (centres undefined) [INDAPAMIDE] | 9.63 | -0.23% | -0.18 |  | 
9 | CN1CCN(CCCN2c3ccccc3Sc3ccc(C(F)(F)F)cc32)CC1.Cl.Cl [TRIFLUOPERAZINE HYDROCHLORIDE] | 10.06 | 2.94% | -7.04 |  | 
10 | CC(C)(C(=O)O)c1ccc(C(O)CCCN2CCC(C(O)(c3ccccc3)c3ccccc3)CC2)cc1.Cl (centres undefined) [FEXOFENADINE HYDROCHLORIDE] | 13.11 | 1.18% | -7.41 |  | 
11 | CC(C)c1nc(CN(C)C(=O)N[C@H](C(=O)N[C@@H](Cc2ccccc2)C[C@H](O)[C@H](Cc2ccccc2)NC(=O)OCc2cncs2)C(C)C)cs1 [RITONAVIR] | 14.84 | 1.82% | -5.87 |  | 
12 | CC(Cc1ccccc1)(NC(=O)CN)c1ccccc1.Cl (centres undefined) [REMACEMIDE HYDROCHLORIDE] | 8.63 | 4.18% | -7.79 |  | 
13 | CC[C@]1(O)C[C@@H]2CN(CCc3c([nH]c4ccccc34)[C@@](C(=O)OC)(c3cc4c(cc3OC)N(C)[C@H]3[C@@](O)(C(N)=O)[C@H](O)[C@]5(CC)C=CCN6CC[C@]43[C@@H]65)C2)C1.O=S(=O)(O)O [VINDESINE SULFATE] | 6.96 | 3.45% | 0.45 |  | 
14 | CCCCC(=O)O[C@H]1CC[C@H]2[C@@H]3CCc4cc(O)ccc4[C@H]3CC[C@]12C [ESTRADIOL VALERATE] | 8.52 | 0.66% | 2.38 |  | 
15 | CC(C)NCC(O)c1ccc(NS(C)(=O)=O)cc1.Cl (centres undefined) [SOTALOL HYDROCHLORIDE] | -0.96 | 5.09% | 3.23 |  | 
16 | CN1CCCC(n2nc(Cc3ccc(Cl)cc3)c3ccccc3c2=O)CC1.Cl (centres undefined) [AZELASTINE HYDROCHLORIDE] | -1 | 4.45% | 4.19 |  | 
17 | C#C[C@]1(O)CC[C@H]2[C@@H]3CCC4=CC(=O)CC[C@@H]4[C@H]3CC[C@@]21CC [LEVONORGESTREL] | 13.61 | 3.12% | 2.67 |  | 
18 | CS(=O)(=O)O.Cc1ccc(NC(=O)c2ccc(CN3CCN(C)CC3)cc2)cc1Nc1nccc(-c2cccnc2)n1 [IMATINIB MESYLATE] | 14.57 | 2.45% | 9.11 |  | 
19 | C[C@@H]1C[C@H]2[C@@H]3CCC4=CC(=O)C=C[C@]4(C)[C@@]3(F)[C@@H](O)C[C@]2(C)[C@@]1(O)C(=O)CO [DEXAMETHASONE] |  | 1.68% and 4.41% |  | -0.78% and 2.8% | -1.2% and -1.22%
20 | NC(Cc1cc(I)c(Oc2ccc(O)c(I)c2)c(I)c1)C(=O)O (centres undefined) [RATHYRONINE] | 9.96 | 2.19% | -1.85 |  | 
21 | Nc1nc(N)c2nc(-c3ccccc3)c(N)nc2n1 | -1.05 | 4.35% | 1.8 |  | 
22 | CC(c1cc2ccccc2s1)N(O)C(N)=O (centres undefined) [ZILEUTON] | 4.07 | 5.22% | 2.66 |  | 
23 | CCc1cccc2c3c([nH]c12)C(CC)(CC(=O)O)OCC3 (centres undefined) [ETODOLAC] | 6.96 | 1.19% | -2.08 |  | 
